Screening results (PubChem)
Compounds with a hit are over-represented: about 4.8% of the library has one in this group of screens.
DAX1 inh-1: DAX1 (NR0B1) inhibitors, primary screen, cell-based, HEK293, Gal4-DAX1, luciferase luminescence. actives 0.99% (n = 340,000). inhibition, % at 6.75 µM. Nuclear receptor subfamily 0 group B member 1 (Homo sapiens), P51843. HEK293 Gal4-DAX1 luciferase reporter;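 active means inhibition above the mean over all tested compounds plus 3 SD, cut at about 4.2% in these data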;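 further: inhibition shows as a rise in luminescence from relieved DAX1 repression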
Target sequence (P51843 207-470 limits assumed): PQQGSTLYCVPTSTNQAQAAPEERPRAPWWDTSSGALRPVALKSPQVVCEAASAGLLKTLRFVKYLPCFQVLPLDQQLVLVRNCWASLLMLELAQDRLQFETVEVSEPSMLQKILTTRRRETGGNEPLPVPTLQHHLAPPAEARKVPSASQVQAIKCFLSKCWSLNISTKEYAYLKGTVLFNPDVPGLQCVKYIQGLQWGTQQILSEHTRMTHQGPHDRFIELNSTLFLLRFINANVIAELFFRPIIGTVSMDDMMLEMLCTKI
hcDAF12 agonist: H. contortus DAF-12 nuclear receptor activators, primary screen, cell-based, luminescence, HEK293, lit1-tk-luc reporter. actives 1.4% (n = 370,000). activation, % at 6.8 µM. HEK293 hcDAF-12 lit1-tk-luc reporter; 0% DMSO, 100% Δ7-dafachronic acid;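 active means activation above the mean of all tested compounds plus 3 SD, cut at about 5.5% in these data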
hgDAF12 agonist: H. glycines DAF-12 receptor agonists, primary screen, cell-based, luminescence, HEK293, GAL4 fusion, UAS-luciferase. HEK293 GAL4-hgDAF12 UAS-luciferase reporter, agonist luminescence; normalized to butyrate control. activation, % at 6.8 µM. actives 1.8% (n = 370,000). AID 687014, 2013;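 active means activation above a cutoff set at the mean of all screened compounds plus 3 SD, cut at about 10% in these data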
DAX1 inh-2: DAX1 (NR0B1) inhibitors on StAR promoter, primary screen, cell-based, luminescence, SF-1 (NR5A1), full-length DAX-1 | HEK293T StAR-luciferase reporter, SF-1/DAX-1 repression relief | inhibition, % at 6.8 µM | actives 1.1% (n = 370,000) | AID 652010, 2013;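 active means inhibition above the mean over all tested compounds plus 3 SD, cut at about 3.6% in these data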;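 further: higher inhibition means more luminescence from relief of DAX-1 repression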
ssDAF12 agonist: S. stercoralis DAF-12 nuclear receptor activators, primary screen, cell-based, luminescence, HEK293, GRIP1 co-expression, lit1-tk-luc; Nuclear hormone receptor DAF-12 (Strongyloides stercoralis); HEK293 ssDAF-12/GRIP1 lit1-tk-luc reporter; % of 3 µM dafachronic acid response; activation, % at 6.8 µM; actives 1% (n = 370,000); AID 652126, 2013;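 active means activation above the mean over all tested compounds plus 3 SD, cut at about 0.9% in these data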
SMARCA2 act: SMARCA2 (BRM) function activators, primary screen, cell-based, luminescence, high throughput; MG213 cells, MMTV-luciferase reporter, dexamethasone, overnight; activation, % at 9.1 µM; actives 1% (n = 370,000); in the data active means activation above about 7.8%
LXRb hcDAF ctr: LXR agonists, Gal4 luciferase reporter, confirmation, counter-screen for hcDAF-12 agonist project, cell-based, luminescence, HEK293, H. contortus campaign | shares compounds with hcDAF12 agonist | 3,400 tested, under 10 active | activation, % at 6.8 µM | HEK293 Gal4-LXR tk-luc reporter, 24 h; normalized: DMSO 0%, positive control 100%;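 active means mean percent activation of the reporter above a cutoff set as the average over tested compounds plus their standard deviation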
hcDAF12 ag: H. contortus DAF-12 receptor agonists, confirmation, cell-based, luminescence, HEK293, lit1-tk-luc, triplicate | shares compounds with hcDAF12 agonist | HEK293 hcDAF-12 lit1-tk-luc reporter; % of Δ7-dafachronic acid response | activation, % at 6.8 µM | actives 61% (n = 3,400) | AID 743032, 2013;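 active means mean activation across triplicate tests above the threshold derived from the earlier primary screen, cut at about 5.5% in these data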
hgDAF12 ag: H. glycines DAF-12 receptor agonists, confirmation, cell-based, luminescence, HEK293, GAL4-LBD fusion; shares compounds with hgDAF12 agonist; HEK293 GAL4-hgDAF12 luciferase reporter, agonist mode; percent of butyrate response; activation, % at 6.8 µM; actives 80% (n = 3,300); AID 743050, 2013;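 active means mean activation over triplicate wells above the hit cutoff derived from the earlier primary screen, cut at about 11% in these data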
LXR ag 2: LXR agonists, Gal4 luciferase reporter, confirmation, counter-screen for hgDAF-12 agonist project, cell-based, luminescence, HEK293, H. glycines campaign; shares compounds with hgDAF12 agonist; 24 h; activation, % at 6.8 µM; 3,300 tested, under 10 active;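 active means mean activation of the triplicate above a set limit carried over from the primary screen, none filed active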
Of the large screens only hits and unclear results are named; the others gave an inactive call (follow-up assays come after a bar, where shown).

Cc1nc(-c2ccc(S(=O)(=O)Nc3cc(F)ccc3F)cc2)co1	none
C/C(CC(=O)Nc1ccc(N(C)C)cc1)=N\NC(=O)Cc1csc(N)n1	none
Clc1ccc(/C=N/Nc2ncnc3ccccc23)cc1Cl	DAX1 inh-1 12, hcDAF12 agonist 10, hgDAF12 agonist 16, ssDAF12 agonist 1.1 | LXRb hcDAF ctr inactive | hcDAF12 ag 7.0 | hgDAF12 ag 20 | LXR ag 2 inactive
COc1cccc(N=c2oc3ccccc3cc2-c2nc3ccccc3[nH]2)c1	hcDAF12 agonist 15, hgDAF12 agonist 16, ssDAF12 agonist 2.6 | LXRb hcDAF ctr inactive | hcDAF12 ag 6.7 | hgDAF12 ag 19 | LXR ag 2 inactive
COC(=O)c1sccc1N/N=C/c1cccc(OC)c1O	hcDAF12 agonist 12, hgDAF12 agonist 19, ssDAF12 agonist 1.3 | LXRb hcDAF ctr inactive | hcDAF12 ag 9.0 | hgDAF12 ag 25 | LXR ag 2 inactive
COc1cc(NC(=O)C/C(C)=N/NC(=O)c2cccs2)c(OC)cc1Cl	hcDAF12 agonist 7.9, hgDAF12 agonist 15, DAX1 inh-2 4.0 | LXRb hcDAF ctr inactive | hcDAF12 ag inactive | hgDAF12 ag inactive | LXR ag 2 inactive
COc1ccc(N=Cc2c[nH][nH]c2=O)cc1	none
O=C(Nc1ccc(-c2nc3ccccc3o2)cc1)C1CCCO1 (stereo not given)	hcDAF12 agonist 9.7, hgDAF12 agonist 15, ssDAF12 agonist 1.1 | LXRb hcDAF ctr inactive | hcDAF12 ag 7.6 | hgDAF12 ag 21 | LXR ag 2 inactive
CCOC(=O)c1[nH]c(C)c(C(=O)OCc2ccc(C)cc2)c1C	none
Cc1nc(NC(=S)NC(=O)c2ccccc2)sc1C	DAX1 inh-1 5.3, hcDAF12 agonist 8.0, hgDAF12 agonist 14 | LXRb hcDAF ctr inactive | hcDAF12 ag 15 | hgDAF12 ag 14 | LXR ag 2 inactive
Cc1ccc(NC(=O)Nc2ccc(Cl)c(Cl)c2)nc1	none
O=C(Nc1ccc(Cl)c(Cl)c1)c1ccc2c(c1)OCO2	hcDAF12 agonist 9.7, hgDAF12 agonist 19, ssDAF12 agonist 3.0 | LXRb hcDAF ctr inactive | hcDAF12 ag 7.2 | hgDAF12 ag 22 | LXR ag 2 inactive
CCOC(=O)/C(=N/Nc1ccccc1)c1csc(Nc2ccccc2)n1	none
Clc1ccc(CNc2nc(CN3CCOCC3)nc3scc(-c4ccccc4)c23)cc1	none
Cc1cc(C)n(-c2ccc(C(=O)Nc3nc4ccccc4s3)cc2)n1	none
